The record followed here is article PMC7862700, “An all-to-all approach to the identification of sequence-specific readers for epigenetic DNA modifications on cytosine”.

Holding throughout (experiment): DAPPL (digital affinity profiling via proximity ligation, sequencing); 10 mM Tris-HCl pH 7.5, 50 mM NaCl, 1 mM DTT, 4% glycerol, room temperature, 30 min; GST-TFs on glutathione beads, 16-mer random dsDNA library, 0.1% formaldehyde crosslink after washing; high values mean tight binding
In assay [1] the target is T1, FLI1 (Homo sapiens, UniProt Q01543 1-452).
T1 sequence: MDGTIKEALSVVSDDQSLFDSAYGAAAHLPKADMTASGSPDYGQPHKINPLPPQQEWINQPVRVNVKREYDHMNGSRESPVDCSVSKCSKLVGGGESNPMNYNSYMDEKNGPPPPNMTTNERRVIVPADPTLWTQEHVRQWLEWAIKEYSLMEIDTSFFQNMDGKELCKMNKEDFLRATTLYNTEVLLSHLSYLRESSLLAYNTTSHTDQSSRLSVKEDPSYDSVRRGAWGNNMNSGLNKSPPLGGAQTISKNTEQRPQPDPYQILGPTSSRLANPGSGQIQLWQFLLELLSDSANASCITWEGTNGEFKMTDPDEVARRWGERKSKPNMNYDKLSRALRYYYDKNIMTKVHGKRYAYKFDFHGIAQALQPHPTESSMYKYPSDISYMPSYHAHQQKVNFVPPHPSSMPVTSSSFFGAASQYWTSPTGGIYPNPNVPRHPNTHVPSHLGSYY
As to conditions: protein: recombinant; tags: N-terminal GST; dsDNA, one strand shown. A digest of the protocol: (§1)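 Pools were built from human transcription factors expressed in yeast as GST fusions, captured on glutathione beads and DNA-barcoded, along with a tag-only sample. Incubation with 200 nmole of a 16-mer random double-stranded DNA library lasted 30 min at room temperature in Tris/NaCl/DTT/glycerol buffer, and was followed by washing, 0.1% formaldehyde crosslinking, proximity ligation, PCR amplification and Illumina NextSeq500 sequencing. Binding signal is the quotient of each hexamer's read frequency for a factor and its frequency for the tag-only sample.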

For assay [2], the target named is T2, ELK1 (Homo sapiens, UniProt P19419 1-428).
T2 sequence: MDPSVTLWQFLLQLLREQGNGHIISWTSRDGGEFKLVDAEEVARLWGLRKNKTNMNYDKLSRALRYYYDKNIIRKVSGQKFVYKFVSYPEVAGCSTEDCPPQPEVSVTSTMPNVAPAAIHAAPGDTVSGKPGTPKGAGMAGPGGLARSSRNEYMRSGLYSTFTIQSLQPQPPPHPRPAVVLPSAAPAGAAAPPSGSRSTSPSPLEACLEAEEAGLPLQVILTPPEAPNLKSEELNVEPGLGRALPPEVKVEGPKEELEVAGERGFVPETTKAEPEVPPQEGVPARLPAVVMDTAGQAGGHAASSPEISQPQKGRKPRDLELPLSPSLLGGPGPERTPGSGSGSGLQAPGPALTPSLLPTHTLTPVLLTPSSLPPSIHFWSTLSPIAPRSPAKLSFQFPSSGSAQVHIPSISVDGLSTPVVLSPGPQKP
As to conditions: protein: recombinant; tags: N-terminal GST; dsDNA, one strand shown. In short, it runs like this: as §1

In assay [3] the target is T3, GABPA (Homo sapiens, UniProt Q06546 1-454).
T3 sequence: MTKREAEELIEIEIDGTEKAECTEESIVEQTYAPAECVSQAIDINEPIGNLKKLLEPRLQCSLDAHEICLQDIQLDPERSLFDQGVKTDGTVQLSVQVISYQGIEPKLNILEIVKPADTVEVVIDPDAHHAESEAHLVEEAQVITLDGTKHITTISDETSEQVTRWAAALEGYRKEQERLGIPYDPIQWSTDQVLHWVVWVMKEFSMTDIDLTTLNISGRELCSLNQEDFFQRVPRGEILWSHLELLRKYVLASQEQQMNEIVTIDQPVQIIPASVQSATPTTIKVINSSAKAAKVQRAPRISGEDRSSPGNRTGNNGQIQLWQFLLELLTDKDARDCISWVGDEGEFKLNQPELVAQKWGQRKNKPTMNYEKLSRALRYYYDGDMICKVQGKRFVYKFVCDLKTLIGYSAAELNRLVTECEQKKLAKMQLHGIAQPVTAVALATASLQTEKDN
As to conditions: protein: recombinant; tags: N-terminal GST; dsDNA, one strand shown. In short, it runs like this:
as §1

Assay [4] concerns the target T4, ERG (Homo sapiens, UniProt P11308 1-479).
T4 sequence: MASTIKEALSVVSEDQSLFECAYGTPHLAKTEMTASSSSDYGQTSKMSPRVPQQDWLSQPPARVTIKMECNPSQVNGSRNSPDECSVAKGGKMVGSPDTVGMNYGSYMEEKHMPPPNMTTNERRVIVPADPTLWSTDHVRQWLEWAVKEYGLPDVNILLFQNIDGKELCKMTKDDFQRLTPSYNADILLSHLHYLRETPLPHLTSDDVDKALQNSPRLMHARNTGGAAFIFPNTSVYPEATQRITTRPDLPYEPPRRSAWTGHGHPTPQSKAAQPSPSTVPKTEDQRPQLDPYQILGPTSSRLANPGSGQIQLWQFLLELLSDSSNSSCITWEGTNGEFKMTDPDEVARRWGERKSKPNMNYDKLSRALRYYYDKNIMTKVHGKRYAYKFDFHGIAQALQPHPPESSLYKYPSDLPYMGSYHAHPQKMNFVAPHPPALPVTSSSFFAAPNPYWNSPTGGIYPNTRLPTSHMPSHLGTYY
As to conditions: protein: recombinant; tags: N-terminal GST; dsDNA, one strand shown. A digest of the protocol:
as §1

Assay [5] addresses ELF1 (Homo sapiens, UniProt P32519 1-619). As to conditions: protein: recombinant; tags: N-terminal GST; dsDNA, one strand shown. In short, it runs like this:
as §1

Assay [6] has as its target T5, EHF (Homo sapiens, UniProt Q9NZC4 1-300).
T5 sequence: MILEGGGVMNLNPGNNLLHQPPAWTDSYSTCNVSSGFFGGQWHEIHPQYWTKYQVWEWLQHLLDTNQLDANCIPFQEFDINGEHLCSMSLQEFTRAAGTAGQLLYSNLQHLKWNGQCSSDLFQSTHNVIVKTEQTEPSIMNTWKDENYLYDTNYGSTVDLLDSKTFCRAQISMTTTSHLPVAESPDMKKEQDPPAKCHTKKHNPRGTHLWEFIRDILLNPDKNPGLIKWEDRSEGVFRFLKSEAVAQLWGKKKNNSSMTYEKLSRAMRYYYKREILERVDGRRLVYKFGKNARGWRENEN
As to conditions: protein: recombinant; tags: N-terminal GST; dsDNA, one strand shown. A digest of the protocol: as §1

Assay [7] deals with SPI1 (Homo sapiens, UniProt P17947 1-270). As to conditions: protein: recombinant; tags: N-terminal GST; dsDNA, one strand shown. In short, it runs like this: as §1
Assay [8] addresses SPIB (Homo sapiens, UniProt Q01892 1-262). As to conditions: protein: recombinant; tags: N-terminal GST; dsDNA, one strand shown. In short, it runs like this:
as §1

Assay [9] has as its target T6, ELK3 (Homo sapiens, UniProt P41970 1-407).
T6 sequence: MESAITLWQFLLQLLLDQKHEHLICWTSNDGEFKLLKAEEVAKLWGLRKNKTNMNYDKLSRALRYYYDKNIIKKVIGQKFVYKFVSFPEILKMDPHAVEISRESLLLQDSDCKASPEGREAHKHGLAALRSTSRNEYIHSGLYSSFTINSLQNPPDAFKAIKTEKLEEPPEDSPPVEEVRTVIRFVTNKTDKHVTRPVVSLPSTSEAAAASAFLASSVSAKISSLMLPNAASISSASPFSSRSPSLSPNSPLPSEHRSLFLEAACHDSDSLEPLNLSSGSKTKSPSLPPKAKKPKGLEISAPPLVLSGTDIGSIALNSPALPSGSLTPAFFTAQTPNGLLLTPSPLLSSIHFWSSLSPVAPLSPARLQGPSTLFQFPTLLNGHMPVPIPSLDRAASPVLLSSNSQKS
As to conditions: protein: recombinant; tags: N-terminal GST; dsDNA, one strand shown. A digest of the protocol:
as §1

Assay [10] concerns the target T7, FEV (Homo sapiens, UniProt Q99581 1-238).
T7 sequence: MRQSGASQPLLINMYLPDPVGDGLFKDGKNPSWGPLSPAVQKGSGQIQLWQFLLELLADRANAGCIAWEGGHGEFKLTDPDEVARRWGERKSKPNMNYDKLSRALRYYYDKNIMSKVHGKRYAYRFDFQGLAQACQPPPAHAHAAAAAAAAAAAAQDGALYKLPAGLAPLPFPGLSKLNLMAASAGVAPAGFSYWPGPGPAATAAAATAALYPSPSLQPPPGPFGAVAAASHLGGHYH
As to conditions: protein: recombinant; tags: N-terminal GST; dsDNA, one strand shown. A digest of the protocol: as §1

In assay [11] the target is ETV5 (Homo sapiens, UniProt P41161 1-510). As to conditions: protein: recombinant; tags: N-terminal GST; dsDNA, one strand shown. A digest of the protocol:
as §1

The target in assay [12] is HSF1 (Homo sapiens, UniProt Q00613 1-529). As to conditions: protein: recombinant; tags: N-terminal GST; chain copies: 3; dsDNA, one strand shown. In short, it runs like this:
as §1

Assay [13] concerns the target T8, SPIC (Homo sapiens, UniProt Q8N5J4 1-248).
T8 sequence: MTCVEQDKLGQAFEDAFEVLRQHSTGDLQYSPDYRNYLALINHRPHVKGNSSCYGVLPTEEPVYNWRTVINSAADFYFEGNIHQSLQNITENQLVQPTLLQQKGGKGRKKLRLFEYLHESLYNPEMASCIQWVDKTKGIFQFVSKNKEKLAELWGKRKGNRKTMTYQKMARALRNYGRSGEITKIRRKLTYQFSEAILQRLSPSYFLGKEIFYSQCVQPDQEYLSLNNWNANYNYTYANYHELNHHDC
As to conditions: protein: recombinant; tags: N-terminal GST; dsDNA, one strand shown. A digest of the protocol: as §1

In assay [14] the target is ELF4 (Homo sapiens, UniProt Q99607 1-663). As to conditions: protein: recombinant; tags: N-terminal GST; dsDNA, one strand shown. A digest of the protocol: as §1
Sequence of ELF4 (Q99607 whole entry): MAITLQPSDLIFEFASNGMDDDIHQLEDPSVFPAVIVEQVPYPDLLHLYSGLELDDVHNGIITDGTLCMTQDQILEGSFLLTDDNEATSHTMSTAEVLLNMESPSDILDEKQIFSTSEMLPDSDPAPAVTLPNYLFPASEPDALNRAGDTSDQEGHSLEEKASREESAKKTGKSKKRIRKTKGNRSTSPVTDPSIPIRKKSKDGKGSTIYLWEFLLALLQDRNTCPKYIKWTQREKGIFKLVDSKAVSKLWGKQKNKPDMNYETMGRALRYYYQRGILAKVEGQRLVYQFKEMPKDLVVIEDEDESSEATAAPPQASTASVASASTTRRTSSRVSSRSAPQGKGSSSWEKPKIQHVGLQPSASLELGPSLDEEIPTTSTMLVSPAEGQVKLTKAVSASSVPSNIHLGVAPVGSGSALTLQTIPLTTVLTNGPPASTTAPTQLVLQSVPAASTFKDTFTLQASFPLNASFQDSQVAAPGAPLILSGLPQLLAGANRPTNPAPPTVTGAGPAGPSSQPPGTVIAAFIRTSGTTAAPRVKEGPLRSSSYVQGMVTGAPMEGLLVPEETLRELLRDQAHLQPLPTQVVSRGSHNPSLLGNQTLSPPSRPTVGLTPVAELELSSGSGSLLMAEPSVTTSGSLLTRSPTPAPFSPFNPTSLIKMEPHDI
The target in assay [15] is T9, ELK4 (Homo sapiens, UniProt P28324-2 1-405).
T9 sequence: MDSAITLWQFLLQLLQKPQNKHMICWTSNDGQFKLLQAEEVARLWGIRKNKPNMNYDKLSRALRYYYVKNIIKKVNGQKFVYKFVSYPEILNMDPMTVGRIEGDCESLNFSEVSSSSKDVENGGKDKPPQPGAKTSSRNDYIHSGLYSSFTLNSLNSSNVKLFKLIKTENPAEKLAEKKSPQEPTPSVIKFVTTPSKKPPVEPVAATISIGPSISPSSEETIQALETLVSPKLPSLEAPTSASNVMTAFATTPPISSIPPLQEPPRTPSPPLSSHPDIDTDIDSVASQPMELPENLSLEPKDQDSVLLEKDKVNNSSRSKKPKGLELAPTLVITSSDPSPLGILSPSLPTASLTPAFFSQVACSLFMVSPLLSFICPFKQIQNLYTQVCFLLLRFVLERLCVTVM
As to conditions: protein: recombinant; tags: N-terminal GST; dsDNA, one strand shown. A digest of the protocol:
as §1

Assay [16] deals with T10, ETV2 (Homo sapiens, UniProt O00321 1-342).
T10 sequence: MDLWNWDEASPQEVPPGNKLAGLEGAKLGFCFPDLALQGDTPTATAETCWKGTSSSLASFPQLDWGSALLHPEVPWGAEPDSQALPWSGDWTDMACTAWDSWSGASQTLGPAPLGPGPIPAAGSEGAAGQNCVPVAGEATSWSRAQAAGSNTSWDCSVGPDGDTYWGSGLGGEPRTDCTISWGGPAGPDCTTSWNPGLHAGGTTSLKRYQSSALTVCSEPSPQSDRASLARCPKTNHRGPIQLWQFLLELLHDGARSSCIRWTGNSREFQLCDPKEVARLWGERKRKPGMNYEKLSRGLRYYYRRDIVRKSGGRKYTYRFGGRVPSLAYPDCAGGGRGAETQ
As to conditions: protein: recombinant; tags: N-terminal GST; dsDNA, one strand shown. In short, it runs like this: as §1

The target in assay [17] is T11, ELF3 (Homo sapiens, UniProt P78545 1-371).
T11 sequence: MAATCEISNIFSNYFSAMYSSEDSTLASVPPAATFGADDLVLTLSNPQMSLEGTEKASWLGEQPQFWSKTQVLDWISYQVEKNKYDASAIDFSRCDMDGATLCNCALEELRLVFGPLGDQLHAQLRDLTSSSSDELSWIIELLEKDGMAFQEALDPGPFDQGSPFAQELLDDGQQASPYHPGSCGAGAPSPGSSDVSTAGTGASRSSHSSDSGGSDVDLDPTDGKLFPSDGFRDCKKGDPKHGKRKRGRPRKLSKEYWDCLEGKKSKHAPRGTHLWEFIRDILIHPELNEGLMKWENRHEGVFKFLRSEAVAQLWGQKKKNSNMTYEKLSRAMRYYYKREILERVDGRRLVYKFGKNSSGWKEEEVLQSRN
As to conditions: protein: recombinant; tags: N-terminal GST; dsDNA, one strand shown. In short, it runs like this: as §1

The target in assay [18] is CRX (Homo sapiens, UniProt O43186 1-299). As to conditions: protein: recombinant; tags: N-terminal GST; dsDNA, one strand shown. A digest of the protocol:
as §1

Assay [19] concerns the target ETV1 (Homo sapiens, UniProt P50549 1-477). As to conditions: protein: recombinant; tags: N-terminal GST; dsDNA, one strand shown. A digest of the protocol:
as §1

Sequence of ELF1 (P32519 whole entry): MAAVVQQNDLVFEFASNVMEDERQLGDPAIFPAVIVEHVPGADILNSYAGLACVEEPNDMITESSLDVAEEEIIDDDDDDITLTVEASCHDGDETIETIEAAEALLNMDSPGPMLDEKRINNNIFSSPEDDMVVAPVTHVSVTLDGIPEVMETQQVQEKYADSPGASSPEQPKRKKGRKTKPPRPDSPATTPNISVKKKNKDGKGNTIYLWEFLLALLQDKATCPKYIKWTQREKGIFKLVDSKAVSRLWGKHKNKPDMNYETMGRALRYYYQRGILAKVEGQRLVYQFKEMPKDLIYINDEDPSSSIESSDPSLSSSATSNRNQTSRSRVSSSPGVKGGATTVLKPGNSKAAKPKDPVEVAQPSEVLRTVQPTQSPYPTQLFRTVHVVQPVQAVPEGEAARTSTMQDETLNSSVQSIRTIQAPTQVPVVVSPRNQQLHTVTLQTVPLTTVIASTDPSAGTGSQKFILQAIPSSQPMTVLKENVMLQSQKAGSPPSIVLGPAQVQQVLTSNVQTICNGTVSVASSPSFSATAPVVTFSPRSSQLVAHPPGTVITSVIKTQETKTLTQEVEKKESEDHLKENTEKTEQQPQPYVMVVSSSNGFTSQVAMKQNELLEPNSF
Sequence of SPIB (Q01892 whole entry): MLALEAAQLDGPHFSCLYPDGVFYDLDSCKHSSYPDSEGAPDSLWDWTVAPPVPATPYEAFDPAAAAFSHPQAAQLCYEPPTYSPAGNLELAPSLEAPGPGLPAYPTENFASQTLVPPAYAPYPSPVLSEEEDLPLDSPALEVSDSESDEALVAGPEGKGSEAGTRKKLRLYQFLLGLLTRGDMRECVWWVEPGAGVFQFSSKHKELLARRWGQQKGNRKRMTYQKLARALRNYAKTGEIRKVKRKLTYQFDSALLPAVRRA
Sequence of ETV1 (P50549 whole entry): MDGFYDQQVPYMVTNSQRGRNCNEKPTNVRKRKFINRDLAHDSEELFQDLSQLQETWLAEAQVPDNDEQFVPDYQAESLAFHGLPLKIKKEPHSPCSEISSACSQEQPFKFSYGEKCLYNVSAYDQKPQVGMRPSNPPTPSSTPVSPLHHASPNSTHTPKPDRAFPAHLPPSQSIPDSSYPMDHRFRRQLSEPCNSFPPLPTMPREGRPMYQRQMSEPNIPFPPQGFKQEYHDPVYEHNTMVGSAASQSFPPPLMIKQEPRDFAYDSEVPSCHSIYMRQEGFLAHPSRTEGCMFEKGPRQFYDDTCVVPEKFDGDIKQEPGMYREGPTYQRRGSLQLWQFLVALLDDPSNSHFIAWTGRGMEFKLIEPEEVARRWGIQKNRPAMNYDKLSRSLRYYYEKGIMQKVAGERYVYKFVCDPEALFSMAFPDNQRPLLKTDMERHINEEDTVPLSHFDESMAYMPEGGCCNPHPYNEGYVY
Sequence of HSF1 (Q00613 whole entry): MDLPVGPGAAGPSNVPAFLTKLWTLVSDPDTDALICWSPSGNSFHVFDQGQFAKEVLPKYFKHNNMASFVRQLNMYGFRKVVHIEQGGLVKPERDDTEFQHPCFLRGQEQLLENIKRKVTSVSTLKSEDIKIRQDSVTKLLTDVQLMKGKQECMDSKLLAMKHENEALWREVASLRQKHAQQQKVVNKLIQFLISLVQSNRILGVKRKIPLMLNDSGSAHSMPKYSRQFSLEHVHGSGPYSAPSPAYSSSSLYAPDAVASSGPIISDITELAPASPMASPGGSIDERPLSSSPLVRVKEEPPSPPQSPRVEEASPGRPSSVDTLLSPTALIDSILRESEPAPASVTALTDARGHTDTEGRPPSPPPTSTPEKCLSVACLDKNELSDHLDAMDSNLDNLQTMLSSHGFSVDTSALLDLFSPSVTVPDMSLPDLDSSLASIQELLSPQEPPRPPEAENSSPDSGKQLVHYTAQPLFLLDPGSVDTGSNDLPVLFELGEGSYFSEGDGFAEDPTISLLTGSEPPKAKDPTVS
Sequence of CRX (O43186 whole entry): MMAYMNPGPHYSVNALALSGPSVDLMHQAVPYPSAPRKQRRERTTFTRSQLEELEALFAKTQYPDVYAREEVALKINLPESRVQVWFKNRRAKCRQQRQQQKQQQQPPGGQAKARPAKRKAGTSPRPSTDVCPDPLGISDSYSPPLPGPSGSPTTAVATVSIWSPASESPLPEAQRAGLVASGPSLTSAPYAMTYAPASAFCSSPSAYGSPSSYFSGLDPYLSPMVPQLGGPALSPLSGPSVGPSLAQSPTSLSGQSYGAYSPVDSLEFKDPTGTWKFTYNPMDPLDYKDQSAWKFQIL
Sequence of ETV5 (P41161 whole entry): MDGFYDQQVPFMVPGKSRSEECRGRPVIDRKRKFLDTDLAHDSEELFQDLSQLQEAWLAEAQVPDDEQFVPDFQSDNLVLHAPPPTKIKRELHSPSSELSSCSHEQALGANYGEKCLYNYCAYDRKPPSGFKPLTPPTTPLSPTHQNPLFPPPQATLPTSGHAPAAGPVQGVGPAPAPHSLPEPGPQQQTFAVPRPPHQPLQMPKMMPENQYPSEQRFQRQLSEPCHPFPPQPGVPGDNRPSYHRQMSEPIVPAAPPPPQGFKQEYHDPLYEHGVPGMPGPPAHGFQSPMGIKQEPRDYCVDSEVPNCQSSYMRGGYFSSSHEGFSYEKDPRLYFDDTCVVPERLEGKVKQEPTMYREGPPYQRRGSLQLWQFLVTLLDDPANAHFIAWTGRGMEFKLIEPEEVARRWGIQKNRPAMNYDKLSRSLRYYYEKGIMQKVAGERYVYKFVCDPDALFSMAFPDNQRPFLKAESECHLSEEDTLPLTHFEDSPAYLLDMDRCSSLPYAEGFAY

Regarding TGTATC, the binding signal was 1.65 fold enrichment (6-mer frequency, TF over GST control) in assay [1]; 1.39 fold enrichment (6-mer frequency, TF over GST control) in assay [2]; 1.45 fold enrichment (6-mer frequency, TF over GST control) in assay [3]; 1.39 fold enrichment (6-mer frequency, TF over GST control) in assay [4]; 1.38 fold enrichment (6-mer frequency, TF over GST control) in assay [5]; 1.36 fold enrichment (6-mer frequency, TF over GST control) in assay [6]. For the same sequence, the binding signal in assay [7] was 1.37 fold enrichment (6-mer frequency, TF over GST control); in [8], 1.45 fold enrichment (6-mer frequency, TF over GST control); in [9], 1.44 fold enrichment (6-mer frequency, TF over GST control); in assay [10], 1.41 fold enrichment (6-mer frequency, TF over GST control); in assay [11], 1.4 fold enrichment (6-mer frequency, TF over GST control); in assay [12] it was 1.16 fold enrichment (6-mer frequency, TF over GST control). Further, the binding signal in [13] was 1.46 fold enrichment (6-mer frequency, TF over GST control); in [14] it was 1.44 fold enrichment (6-mer frequency, TF over GST control); in [15], 1.46 fold enrichment (6-mer frequency, TF over GST control); in [16] it was 1.36 fold enrichment (6-mer frequency, TF over GST control); in assay [17] it was 1.41 fold enrichment (6-mer frequency, TF over GST control); in [18], 1.15 fold enrichment (6-mer frequency, TF over GST control). Further, the binding signal in assay [19] was 1.37 fold enrichment (6-mer frequency, TF over GST control).
